Laboratory results: PubChem BioAssay AID1159580 (chemical genetic matrix, 2015)
In all, about 5,500 compounds went through this assay and about 2,000 (36%) were called active. Roughly 18% stayed inconclusive and do not appear here. Cut-off read from the data, not from the text of the source: active = normalized growth mostly below about 0.91 (no sharp cut-off); inconclusive = no clear call, values can overlap the other calls; inactive = mostly above about 0.92. Some of the results follow.

Test: chemical genetic growth profiling, strain panel (AID 1159580);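 note: tested at 20 µM; growth read once vehicle control cultures reached saturation at 30 °C; 1 = growth at the plate median or of vehicle wells; lower values mean less growth of the strain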
Details: growth OD

Measured: normalized growth

CN[C@@H]1[C@H](OC2[C@H](O[C@H]3[C@H](O)[C@@H](O)[C@H](N=C(N)N)[C@@H](O)[C@@H]3N=C(N)N)O[C@@H](C)[C@]2(O)C=O)O[C@@H](CO)[C@H](O)[C@H]1O (stereo not given in full)
inactive: S. cerevisiae deletion strains, locus YKL009W, strain mrt4, stronger effect = lower value 1.03 | S. cerevisiae deletion strains, locus YKL068W, stronger effect = lower value 1 | S. cerevisiae deletion strains, locus YKL085W, strain MDH1 (second series), stronger effect = lower value 1 | S. cerevisiae deletion strains, locus YKL085W, strain MDH1, stronger effect = lower value 1 | S. cerevisiae deletion strains, locus YKL160W, strain elf1, stronger effect = lower value 1.02 | S. cerevisiae deletion strains, locus YKL190W, strain CNB1, stronger effect = lower value 0.997 | S. cerevisiae deletion strains, locus YKR001C, strain vps1, stronger effect = lower value 1.01 | S. cerevisiae deletion strains, locus YKR026C, strain gcn3, stronger effect = lower value 1 | S. cerevisiae deletion strains, locus YKR091W, strain srl3, stronger effect = lower value 1.01 | S. cerevisiae deletion strains, locus YLL001W, strain dnm1, stronger effect = lower value 1.03 | S. cerevisiae deletion strains, locus YLL026W, stronger effect = lower value 1.02 | S. cerevisiae deletion strains, locus YLL041C, strain sdh2, stronger effect = lower value 1 | S. cerevisiae deletion strains, locus YLR027C, strain aat2, stronger effect = lower value 1.02 | S. cerevisiae deletion strains, locus YLR039C, strain RIC1, stronger effect = lower value 0.997 | S. cerevisiae deletion strains, locus YLR058C, strain SHM2, stronger effect = lower value 1.01 | S. cerevisiae deletion strains, locus YLR102C, strain apc9, stronger effect = lower value 1.01 | S. cerevisiae deletion strains, locus YLR113W, strain HOG1, stronger effect = lower value 0.964 | S. cerevisiae deletion strains, locus YLR221C, strain rsa3, stronger effect = lower value 0.989 | S. cerevisiae deletion strains, locus YLR258W, strain gsy2, stronger effect = lower value 0.991 | S. cerevisiae deletion strains, locus YLR262C, strain YPT6 (second series), stronger effect = lower value 1.04 | S. cerevisiae deletion strains, locus YLR262C, strain YPT6, stronger effect = lower value 1.01 | S. cerevisiae deletion strains, locus YLR268W, strain sec22, stronger effect = lower value 1 | S. cerevisiae deletion strains, locus YLR320W, strain mms22, stronger effect = lower value 0.969 | S. cerevisiae deletion strains, locus YLR330W, strain CHS5, stronger effect = lower value 1 | S. cerevisiae deletion strains, locus YLR342W, strain FKS1 (second series), stronger effect = lower value 1.01 | S. cerevisiae deletion strains, locus YLR342W, strain FKS1, stronger effect = lower value 1.04 | S. cerevisiae deletion strains, locus YLR357W, strain rsc2, stronger effect = lower value 1.02 | S. cerevisiae deletion strains, locus YLR370C, strain arc18, stronger effect = lower value 1.02 | S. cerevisiae deletion strains, locus YLR371W, strain rom2, stronger effect = lower value 1.01 | S. cerevisiae deletion strains, locus YLR384C, strain iki3, stronger effect = lower value 1.01 | S. cerevisiae deletion strains, locus YLR418C, strain cdc73, stronger effect = lower value 1.02 | S. cerevisiae deletion strains, locus YML016C, strain PPZ1, stronger effect = lower value 1.02 | S. cerevisiae deletion strains, locus YML032C, strain rad52, stronger effect = lower value 1.01 | S. cerevisiae deletion strains, locus YML120C, strain ndi1, stronger effect = lower value 1.02 | S. cerevisiae deletion strains, locus YML124C, strain tub3, stronger effect = lower value 1.02 | S. cerevisiae deletion strains, locus YMR058W, strain fet3, stronger effect = lower value 1.02 | S. cerevisiae deletion strains, locus YMR078C, strain ctf18, stronger effect = lower value 1.02 | S. cerevisiae deletion strains, locus YMR125W, strain sto1, stronger effect = lower value 0.969 | S. cerevisiae deletion strains, locus YMR129W, stronger effect = lower value 1 | S. cerevisiae deletion strains, locus YMR205C, strain PFK2, stronger effect = lower value 1.02 | S. cerevisiae deletion strains, locus YMR223W, strain ubp8, stronger effect = lower value 1.02 | S. cerevisiae deletion strains, locus YMR231W, strain pep5, stronger effect = lower value 0.997 | S. cerevisiae deletion strains, locus YMR263W, strain SAP30, stronger effect = lower value 1.01 | S. cerevisiae deletion strains, locus YMR307W, strain GAS1, stronger effect = lower value 0.965 | S. cerevisiae deletion strains, locus YNL067W, strain RPL9B, stronger effect = lower value 1.01 | S. cerevisiae deletion strains, locus YNL071W, strain lat1, stronger effect = lower value 0.992 | S. cerevisiae deletion strains, locus YNL128W, strain TEP1, stronger effect = lower value 1.01 | S. cerevisiae deletion strains, locus YNL153C, strain GIM3, stronger effect = lower value 1.01 | S. cerevisiae deletion strains, locus YNL183C, strain NPR1, stronger effect = lower value 0.938 | S. cerevisiae deletion strains, locus YNL209W, strain ssb2, stronger effect = lower value 0.998 | S. cerevisiae deletion strains, locus YNL233W, strain BNI4, stronger effect = lower value 1.01 | S. cerevisiae deletion strains, locus YNL248C, strain rpa49, stronger effect = lower value 0.962 | S. cerevisiae deletion strains, locus YNL250W, strain rad50, stronger effect = lower value 1.02 | S. cerevisiae deletion strains, locus YNL271C, strain bni1, stronger effect = lower value 1.01 | S. cerevisiae deletion strains, locus YNL298W, strain CLA4, stronger effect = lower value 1.02 | S. cerevisiae deletion strains, locus YNL307C, strain MCK1, stronger effect = lower value 1.02 | S. cerevisiae deletion strains, locus YNL322C, strain KRE1 (second series), stronger effect = lower value 1 | S. cerevisiae deletion strains, locus YNR049C, strain mso1, stronger effect = lower value 0.999 | S. cerevisiae deletion strains, locus YNR052C, strain pop2, stronger effect = lower value 1 | S. cerevisiae deletion strains, locus YOL006C, strain TOP1, stronger effect = lower value 1.01 | S. cerevisiae deletion strains, locus YOL012C, strain htz1 1.07 | S. cerevisiae deletion strains, locus YOL147C, strain pex11, stronger effect = lower value 1.01 | S. cerevisiae deletion strains, locus YOR001W, strain rrp6, stronger effect = lower value 1.04 | S. cerevisiae deletion strains, locus YOR061W, strain CKA2, stronger effect = lower value 1.01 | S. cerevisiae deletion strains, locus YOR069W, strain VPS5, stronger effect = lower value 1.01 | S. cerevisiae deletion strains, locus YOR070C, strain gyp1, stronger effect = lower value 0.987 | S. cerevisiae deletion strains, locus YOR080W, strain dia2, stronger effect = lower value 1 | S. cerevisiae deletion strains, locus YOR083W, strain WHI5, stronger effect = lower value 0.989 | S. cerevisiae deletion strains, locus YOR106W, strain vam3, stronger effect = lower value 1.03 | S. cerevisiae deletion strains, locus YOR136W, strain idh2, stronger effect = lower value 1.02 | S. cerevisiae deletion strains, locus YOR144C, strain elg1, stronger effect = lower value 1.02 | S. cerevisiae deletion strains, locus YOR184W, strain ser1, stronger effect = lower value 1.03 | S. cerevisiae deletion strains, locus YOR231W, strain MKK1, stronger effect = lower value 0.979 | S. cerevisiae deletion strains, locus YOR265W, strain rbl2, stronger effect = lower value 1.01 | S. cerevisiae deletion strains, locus YOR270C, strain vph1, stronger effect = lower value 1.02 | S. cerevisiae deletion strains, locus YOR290C, strain snf2, stronger effect = lower value 0.977 | S. cerevisiae deletion strains, locus YOR316C, strain cot1, stronger effect = lower value 1.01 | S. cerevisiae deletion strains, locus YPL051W, strain arl3, stronger effect = lower value 1.01 | S. cerevisiae deletion strains, locus YPL055C, strain LGE1, stronger effect = lower value 1.01 | S. cerevisiae deletion strains, locus YPL078C, strain atp4, stronger effect = lower value 1.04 | S. cerevisiae deletion strains, locus YPL106C, strain sse1, stronger effect = lower value 0.987 | S. cerevisiae deletion strains, locus YPL240C, strain hsp82, stronger effect = lower value 1.01 | S. cerevisiae deletion strains, locus YPL241C, strain CIN2, stronger effect = lower value 1 | S. cerevisiae deletion strains, locus YPL256C, strain CLN2, stronger effect = lower value 0.976 | S. cerevisiae deletion strains, locus YPR119W, strain clb2, stronger effect = lower value 1.01 | S. cerevisiae deletion strains, locus YPR141C, strain kar3, stronger effect = lower value 1.01 | S. cerevisiae deletion strains, locus YPR163C, strain tif3, stronger effect = lower value 1.02 | S. cerevisiae deletion strains, locus YPR167C, strain met16, stronger effect = lower value 1.02 | S. cerevisiae deletion strains, strain wtn01, stronger effect = lower value 1.01 | S. cerevisiae strains, strain wild type, stronger effect = lower value 1.01
